{
  "source": "PubChem BioAssay (NCI)",
  "note": "Compounds without any hit were thinned out: in the full panel of roughly 83,000, 20% have a hit.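 Single-concentration screen, 48 h exposure, 96-well plates. Endpoint: percent growth. Below 10 = active.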 Unmarked numbers belong to inactive results. Activity calls are given as the source filed them.",
  "data": [
    {"tested_on": "UACC-257 melanoma", "experiment": "NCI-60 one-dose screen, 48 h (100 = growth as untreated, 0 = no growth, -100 = all killed)", "settings": "10 µM unless noted", "values": [
      {"smiles": "N#CC1=C(N)Oc2c(c(N)nn2-c2ccccc2)C1c1ccc(Cl)cc1Cl", "note": "(configuration not stated)", "growth": "104%"},
      {"smiles": "C=C(C)[C@@H]1CC[C@]2(C=O)CC[C@]3(C)[C@H](CC[C@@H]4[C@@]5(C)C/C(=C/c6cccnc6)C(=O)C(C)(C)[C@@H]5CC[C@]43C)[C@@H]12", "growth": "84.5%"},
      {"smiles": "C=C(C)[C@@H]1CC[C@]2(C(=O)N3CCN(CC)CC3)CC[C@]3(C)[C@H](CC[C@@H]4[C@@](C)(CCC(=O)N5CCN(CC)CC5)[C@H](C(=C)C)CC[C@]43C)[C@@H]12", "growth": "18.6%"},
      {"smiles": "CCN1CCN(C(=O)[C@]23CCC(C)(C)C[C@H]2C2=CC[C@@H]4[C@@]5(C)CC/C(=N/O)C(C)(C)[C@@H]5CC[C@@]4(C)[C@]2(C)CC3)CC1", "growth": "80.4%"},
      {"smiles": "N#CC1=C(N)Oc2c(sc3c(F)cccc23)C1c1ccc(Cl)cc1", "note": "(configuration not stated)", "growth": "66.4%"},
      {"smiles": "O=C1c2cccc3cccc(c23)C(=O)N1CC#Cc1ccc2c3c(cccc13)C(=O)N(CCN1CCNCC1)C2=O", "growth": "104%"},
      {"smiles": "C=C(C)[C@@H]1CC[C@]2(/C=N/Nc3ccncc3)CC[C@]3(C)[C@H](CC[C@@H]4[C@@]5(C)CCCNC(C)(C)[C@@H]5CC[C@]43C)[C@@H]12", "growth": "94.7%"},
      {"smiles": "Cc1ccnc2c(OCc3ccccc3)cccc12", "growth": "115%"},
      {"smiles": "C=CC(=O)N[C@H](Cc1ccc(-c2cc(Cl)cc(Cl)c2)cc1)[C@H](O)[C@@H](O)C(=O)O", "growth": "74.4%"},
      {"smiles": "C=COCCCCCCCCCCCCCCCCCC", "growth": "92.2%"},
      {"smiles": "CN1CCN(c2nc(-c3csc(-c4cccs4)n3)cc3ccccc23)CC1", "growth": "21.6%"},
      {"smiles": "O=C(O[C@@H]1Cc2c(O)cc(O)cc2O[C@@H]1c1cc(O)c(O)c(O)c1)c1cc(O)c2c(c1)OCO2", "growth": "83%"},
      {"smiles": "C/C(Cc1ccc(Cl)cc1)=C(/c1ccc(Cl)cc1)c1ccc(OCCN2CCCC2)cc1", "growth": "79.7%"},
      {"smiles": "Cc1cc(N(CCCNc2ccnc3cc(Cl)ccc23)Cc2ccco2)nc(N2CCOCC2)n1", "growth": "106%"},
      {"smiles": "Cc1ccccc1-c1nc(C(Cl)Cl)nc2cc(-c3ccccc3)nn12", "growth": "107%"},
      {"smiles": "O=C1/C(=C\\C(Cl)=C/c2ccc([N+](=O)[O-])cc2)SC(=S)N1CCc1ccc(O)cc1", "growth": "4.06% (active)"},
      {"smiles": "Brc1ccc2c(c1)c(-c1nc(-c3c[nH]c4ncccc34)cs1)cn2CCCN1CCCCC1", "growth": "66.1%"},
      {"smiles": "Cn1c(/C(C#N)=C/c2ccc3ccccc3c2)cc2ccccc21", "growth": "84.8%"},
      {"smiles": "CN(CSc1ccc(Cl)cc1)c1ccc(CSc2ccc(Cl)cc2)cc1", "growth": "76%"},
      {"smiles": "CCNCCCn1c2c(c3ccc([N+](=O)[O-])cc3c1=O)C(=O)c1cc(OC)cnc1-2", "growth": "-45.3% (active)"},
      {"smiles": "CC1(C)NC2=C(C(Nc3cccnc3)N1)C(c1ccc([N+](=O)[O-])cc1)C(C(=O)c1ccc(N=[N+]=[N-])cc1)O2", "note": "(configuration not stated)", "growth": "104%"},
      {"smiles": "COc1ccc(C2C(C#N)=C(N)Oc3c2sc2c(F)cccc32)cc1", "note": "(configuration not stated)", "growth": "64.9%"},
      {"smiles": "COc1cc(-c2cc3ncccc3c3[nH]c(=O)c4cccnc4c23)cc(OC)c1OC", "growth": "51.5%"},
      {"smiles": "CCCCC/C(=C\\c1ccccc1)C1OC(C)C(C)O1", "note": "(configuration not stated)", "growth": "70.1%"},
      {"smiles": "COc1ccc2c(c1)c(-c1nc(-c3c[nH]c4ncccc34)cs1)cn2CCNC(=O)OC(C)(C)C", "growth": "98.5%"},
      {"smiles": "COc1cc(/C=C/c2cc(/C=C/c3ccc(O)c(OC)c3)n(-c3ccccc3)c(=O)n2)ccc1O", "growth": "88.9%"},
      {"smiles": "CCN1CCN(C(=O)[C@]23CC[C@@H](C)[C@H](C)[C@H]2C2=CC[C@@H]4[C@@]5(C)C/C(=C/c6cccc(OC)c6OC)C(=O)C(C)(C)[C@@H]5CC[C@@]4(C)[C@]2(C)CC3)CC1", "growth": "46.4%"},
      {"smiles": "COc1cc2c(cc1-c1c(C)noc1C)ncc1nc(C3CCCCC3)n([C@@H](C)COC(F)F)c12", "growth": "28.2%"},
      {"smiles": "CC(=O)OC[C@]12CC[C@@H](/C(C)=N/O)[C@@H]1[C@H]1CC[C@@H]3[C@@]4(C)CCCNC(C)(C)[C@@H]4CC[C@@]3(C)[C@]1(C)CC2", "growth": "81.4%"},
      {"smiles": "Brc1cnc2[nH]cc(-c3nnc(-c4ccccc4)o3)c2c1", "growth": "112%"},
      {"smiles": "COc1ccc2[nH]c(-c3ccc(Cl)cc3)cc(=O)c2c1", "growth": "98%"},
      {"smiles": "CCN1CCN(C(=O)[C@]23CCC(C)(C)C[C@@H]2C2=CC[C@@H]4[C@@]5(C)C/C(=C/c6ccncc6)C(=O)C(C)(C)[C@@H]5CC[C@@]4(C)[C@]2(C)CC3)CC1", "growth": "-2.01% (active)"},
      {"smiles": "COc1ccc(/C=C(\\C#N)c2cc3ccccc3n2S(C)(=O)=O)cc1", "growth": "90.2%"},
      {"smiles": "Cc1ccc(S(=O)(=O)Nc2ccc(-c3cc(-c4cccc(F)c4)c(C#N)c(=O)[nH]3)cc2)cc1", "growth": "103%"},
      {"smiles": "N#CC1=C(N)Oc2c(c(N)nn2-c2ccccc2)C1c1ccc(Cl)cc1", "note": "(configuration not stated)", "growth": "105%"},
      {"smiles": "C=C(C)[C@@H]1CC[C@]2(CN)CC[C@]3(C)[C@H](CC[C@@H]4[C@@]5(C)CCC(=O)NC(C)(C)[C@@H]5CC[C@]43C)[C@@H]12", "growth": "29.6%"},
      {"smiles": "CC1(C)[C@@H](O)CC[C@]2(C)[C@H]3CC[C@@H]4[C@H]5[C@H](C(=O)/C=C/c6ccc(C(F)(F)F)cc6)CC[C@]5(CO)CC[C@@]4(C)[C@]3(C)CC[C@@H]12", "growth": "67.4%"}
    ]}
  ]
}
